From the supplement of paper PMC6555819

Columns and labels:
Assay in all cases: PBM binding z-score (relative to random genomic background probes); higher = stronger binding; sequences stand for … in GC…GCGATTGACAGCGTAGAATGAAGG
[1] = tested on: FXR:RXRa (NR concentration 270 nM, RXRa partner concentration 90 nM)
Procedure, shortened: (§1)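 Binding buffer was PBS pH 7.4 with 2% milk, 0.02% Triton X-100, 1 mM DTT, 0.2 mg/mL BSA and 0.4 mg/ml salmon testes DNA. In it, ligand-free nuclear receptor dimers were incubated 1 h on custom Agilent 4×180K protein-binding microarrays carrying double-stranded probes. Antibodies against each partner (one per run) detected binding, and z-scores were calculated against random background probes after regression normalization of scanned fluorescence.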

[2] = tested on: LXRa:RXRa (NR concentration 270 nM, RXRa partner concentration 90 nM)
Procedure, shortened: as §1

[3] = tested on: LXRa homodimer (NR concentration 270 nM)
Procedure, shortened: as §1

[4] = tested on: LXRb:RXRa (NR concentration 270 nM, RXRa partner concentration 90 nM)
Procedure, shortened: as §1

[5] = tested on: LXRb homodimer (NR concentration 270 nM)
Procedure, shortened: as §1

[6] = tested on: PPARa:RXRa (NR concentration 270 nM, RXRa partner concentration 90 nM)
Procedure, shortened: as §1

[7] = tested on: PPARg:RXRa (NR concentration 180 nM, RXRa partner concentration 90 nM)
Procedure, shortened: as §1

[8] = tested on: PPARg:RXRa 270nM:90nM, anti-RXR (NR concentration 270 nM, RXRa partner concentration 90 nM)
Procedure, shortened: as §1

[9] = tested on: PPARg:RXRa 30nM:10nM, anti-RXR (NR concentration 30 nM, RXRa partner concentration 10 nM)
Procedure, shortened: as §1

[10] = tested on: PPARg:RXRa 90nM:30nM, anti-RXR (NR concentration 90 nM, RXRa partner concentration 30 nM)
Procedure, shortened: as §1

[11] = tested on: PPARg:RXRa DBDmut IVT, anti-RXR (DBD mutation: RXRa K156A/R161A, NR concentration 270 nM, RXRa partner concentration 90 nM)
Procedure, shortened: as §1

[12] = tested on: PPARg:RXRa IVT, anti-PPARg (NR concentration 270 nM, RXRa partner concentration 90 nM)
Procedure, shortened: as §1

[13] = tested on: PPARg DBDmut:RXRa IVT, anti-PPARg (DBD mutation: PPARg1 K132A/R137A, NR concentration 270 nM, RXRa partner concentration 90 nM)
Procedure, shortened: as §1

[14] = tested on: PPARg DBDmut IVT, anti-PPARg (DBD mutation: PPARg1 K132A/R137A, NR concentration 270 nM)
Procedure, shortened: as §1

[15] = tested on: PPARg homodimer (NR concentration 180 nM)
Procedure, shortened: as §1

[16] = tested on: PXR:RXRa (NR concentration 270 nM, RXRa partner concentration 90 nM)
Procedure, shortened: as §1

[17] = tested on: PXR homodimer (NR concentration 270 nM)
Procedure, shortened: as §1

[18] = tested on: RARa:RXR (NR concentration 270 nM, RXRa partner concentration 90 nM)
Procedure, shortened: as §1

[19] = tested on: RARa homodimer (NR concentration 270 nM)
Procedure, shortened: as §1

[20] = tested on: RARb:RXRa (NR concentration 270 nM, RXRa partner concentration 90 nM)
Procedure, shortened: as §1

| Sequence | PBM binding z-score [1] | PBM binding z-score [2] | PBM binding z-score [3] | PBM binding z-score [4] | PBM binding z-score [5] | PBM binding z-score [6] | PBM binding z-score [7] | PBM binding z-score [8] | PBM binding z-score [9] | PBM binding z-score [10] | PBM binding z-score [11] | PBM binding z-score [12] | PBM binding z-score [13] | PBM binding z-score [14] | PBM binding z-score [15] | PBM binding z-score [16] | PBM binding z-score [17] | PBM binding z-score [18] | PBM binding z-score [19] | PBM binding z-score [20] |
| --- | --- | --- | --- | --- | --- | --- | --- | --- | --- | --- | --- | --- | --- | --- | --- | --- | --- | --- | --- | --- |
| CCTCGGAGGACAGTAGGTCAGAGCTGTCCGCTTT | 0.394 | 0.75 | -0.0267 | -0.0579 | -0.769 | 1.64 | 0.253 | 1.47 | -0.726 | 0.521 | 2.48 | 3.2 | -0.95 | -1.78 | 0.409 | 0.0704 | -0.598 | 0.582 | 0.337 | 1.97 |
| TCGAGTAGGTTATCAATGGGGCATTCAGCTTTCT | 0.264 | 1.14 | -0.501 | 1.05 | -0.428 | 0.979 | -0.105 | 0.76 | 1.03 | 0.852 | 3.08 | 1.84 | -0.103 | -0.254 | -0.00524 | 0.223 | -0.333 | 0.202 | -0.0483 | 0.739 |
| CGTCCCAGGTCATAGGAGGTCAGTGAAGACAGAT | 5.9 | 6.34 | 4.26 | 5.07 | 0.872 | 4.83 | 3.87 | 4.13 | 1.16 | 2.74 | 1.76 | 3.65 | 0.856 | 0.281 | 3.83 | 6.15 | 2.57 | 4.89 | 2.28 | 4.5 |
| CCTATTAGTTAACCATAAGGGCAACCGAAGCTCG | 0.323 | 0.341 | 0.429 | 0.249 | 0.486 | 0.386 | 0.374 | 0.215 | 0.166 | 0.0193 | 0.296 | 0.65 | 0.701 | 0.763 | 1.71 | 0.409 | 0.723 | 0.812 | 1.42 | 1.41 |
| CGAACTAGGTCTGAACAGGACAGTGAAGGATGAT | -0.499 | -0.813 | -0.618 | -0.891 | -0.912 | -0.134 | 0.652 | -0.276 | -0.221 | -0.128 | 1.88 | 0.996 | -0.255 | -0.111 | -0.44 | -0.688 | -0.469 | -0.635 | -0.454 | -0.192 |
| CCTATTAGTTGACCATAGGGGCAACCGAAGCTCG | 0.589 | 0.362 | 0.304 | 0.153 | 0.195 | 0.245 | 0.395 | 0.309 | -0.142 | 0.113 | 0.502 | 0.611 | 0.353 | -0.128 | 1.32 | 0.256 | 0.563 | 0.446 | 1.9 | 0.983 |
| GCTTGTAGATCATGGTTAAGAAAGACTAAGCTAA | -0.444 | -0.5 | -0.382 | -0.729 | -0.647 | -0.285 | -0.054 | 0.171 | -0.126 | -0.187 | 0.856 | 0.283 | 0.687 | -0.0333 | 0.17 | -0.334 | -0.29 | -0.161 | -0.00288 | -0.371 |
